Laboratory results published in article PMC4601081.

What was measured:
Test in all cases: cross-link between two proteins; cross-linking mass spectrometry
[1] = target: 26S proteasome regulatory subunit RPN5 (UniProt Q12250)
[2] = target: 26S proteasome regulatory subunit RPN8 (UniProt Q08723)
[3] = target: 26S proteasome regulatory subunit RPN6 (UniProt Q12377)
[4] = target: 26S proteasome regulatory subunit RPN7 (UniProt Q06103)
[5] = target: Ubiquitin C-terminal hydrolase RPN11 (UniProt P43588)
[6] = target: 26S proteasome regulatory subunit RPN3 (UniProt P40016)
26S proteasome regulatory subunit RPN3, sequence (P40016 whole entry): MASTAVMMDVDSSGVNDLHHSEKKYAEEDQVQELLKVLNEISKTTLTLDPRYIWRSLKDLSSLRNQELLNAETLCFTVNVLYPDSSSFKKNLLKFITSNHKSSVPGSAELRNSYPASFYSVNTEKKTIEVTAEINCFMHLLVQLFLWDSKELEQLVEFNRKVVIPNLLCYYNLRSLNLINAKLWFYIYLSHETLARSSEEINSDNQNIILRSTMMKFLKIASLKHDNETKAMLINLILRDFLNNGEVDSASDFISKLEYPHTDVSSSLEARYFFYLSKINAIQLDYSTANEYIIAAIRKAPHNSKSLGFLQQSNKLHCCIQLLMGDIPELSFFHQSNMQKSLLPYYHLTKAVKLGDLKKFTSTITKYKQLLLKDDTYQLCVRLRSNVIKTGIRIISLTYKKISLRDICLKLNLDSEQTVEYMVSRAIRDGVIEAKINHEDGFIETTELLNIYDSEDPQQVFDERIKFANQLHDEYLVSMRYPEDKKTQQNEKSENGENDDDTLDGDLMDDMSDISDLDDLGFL

26S proteasome regulatory subunit RPN8, sequence (Q08723 whole entry): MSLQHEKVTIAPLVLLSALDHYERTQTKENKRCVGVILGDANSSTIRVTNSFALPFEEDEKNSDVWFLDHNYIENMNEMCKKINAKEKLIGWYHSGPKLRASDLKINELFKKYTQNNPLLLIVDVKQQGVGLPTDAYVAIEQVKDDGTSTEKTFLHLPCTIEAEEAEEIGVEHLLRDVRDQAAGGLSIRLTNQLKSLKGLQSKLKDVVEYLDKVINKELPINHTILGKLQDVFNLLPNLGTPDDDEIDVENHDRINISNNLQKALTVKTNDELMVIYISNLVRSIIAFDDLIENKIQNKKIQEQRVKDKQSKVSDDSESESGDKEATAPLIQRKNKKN
26S proteasome regulatory subunit RPN5, sequence (Q12250 whole entry): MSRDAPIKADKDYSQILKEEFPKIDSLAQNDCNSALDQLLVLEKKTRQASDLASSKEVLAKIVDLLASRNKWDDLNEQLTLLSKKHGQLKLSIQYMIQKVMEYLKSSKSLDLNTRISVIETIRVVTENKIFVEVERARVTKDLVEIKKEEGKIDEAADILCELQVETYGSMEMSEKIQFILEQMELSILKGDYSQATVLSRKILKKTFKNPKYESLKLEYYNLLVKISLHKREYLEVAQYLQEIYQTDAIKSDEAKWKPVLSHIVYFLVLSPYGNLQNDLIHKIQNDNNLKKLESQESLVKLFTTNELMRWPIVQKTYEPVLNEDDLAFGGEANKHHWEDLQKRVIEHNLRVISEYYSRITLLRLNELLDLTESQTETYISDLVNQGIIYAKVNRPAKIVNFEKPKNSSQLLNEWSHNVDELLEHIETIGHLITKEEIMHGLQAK
26S proteasome regulatory subunit RPN6, sequence (Q12377 whole entry): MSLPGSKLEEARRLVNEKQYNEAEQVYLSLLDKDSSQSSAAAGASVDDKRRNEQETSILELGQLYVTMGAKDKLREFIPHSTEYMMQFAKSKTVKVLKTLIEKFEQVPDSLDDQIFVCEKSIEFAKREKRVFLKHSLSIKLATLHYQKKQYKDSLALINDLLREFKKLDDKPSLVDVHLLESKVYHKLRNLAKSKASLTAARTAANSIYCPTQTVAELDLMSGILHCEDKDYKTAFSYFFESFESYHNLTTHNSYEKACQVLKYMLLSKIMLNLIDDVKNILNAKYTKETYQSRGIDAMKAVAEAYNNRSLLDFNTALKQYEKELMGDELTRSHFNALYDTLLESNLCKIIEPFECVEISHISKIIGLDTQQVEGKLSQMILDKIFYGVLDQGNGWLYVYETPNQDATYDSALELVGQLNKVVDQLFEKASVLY
26S proteasome regulatory subunit RPN7, sequence (Q06103 whole entry): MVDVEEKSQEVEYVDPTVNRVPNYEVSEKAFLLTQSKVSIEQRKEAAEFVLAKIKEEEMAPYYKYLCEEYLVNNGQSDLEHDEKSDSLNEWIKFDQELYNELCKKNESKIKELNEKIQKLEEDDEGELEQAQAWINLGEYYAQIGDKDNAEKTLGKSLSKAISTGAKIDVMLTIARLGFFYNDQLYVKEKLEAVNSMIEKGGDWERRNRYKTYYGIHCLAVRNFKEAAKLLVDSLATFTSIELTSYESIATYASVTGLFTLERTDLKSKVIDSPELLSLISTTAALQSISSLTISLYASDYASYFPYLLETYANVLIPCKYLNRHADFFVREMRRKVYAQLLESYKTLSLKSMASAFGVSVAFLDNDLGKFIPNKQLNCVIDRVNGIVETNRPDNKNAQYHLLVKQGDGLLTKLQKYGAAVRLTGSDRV
Ubiquitin C-terminal hydrolase RPN11, sequence (P43588 whole entry): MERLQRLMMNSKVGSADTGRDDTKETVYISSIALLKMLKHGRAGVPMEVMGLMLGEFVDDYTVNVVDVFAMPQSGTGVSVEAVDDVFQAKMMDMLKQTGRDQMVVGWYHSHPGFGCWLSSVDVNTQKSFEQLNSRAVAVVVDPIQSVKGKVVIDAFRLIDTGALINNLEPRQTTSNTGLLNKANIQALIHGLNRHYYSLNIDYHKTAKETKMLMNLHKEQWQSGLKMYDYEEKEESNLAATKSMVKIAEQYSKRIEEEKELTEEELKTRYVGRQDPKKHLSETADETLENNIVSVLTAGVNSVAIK

## 26S proteasome regulatory subunit RPN9, Q04062
[1]
  listed as a hit: yes
[2]
  listed as a hit: yes

## Ubiquitin C-terminal hydrolase RPN11, P43588
[1]
  listed as a hit: yes
[3]
  listed as a hit: yes
[4]
  listed as a hit: yes

## 26S proteasome regulatory subunit RPN7, Q06103
[1]
  listed as a hit: yes
[3]
  listed as a hit: yes
[2]
  listed as a hit: yes

## 26S proteasome regulatory subunit RPN8, Q08723
[1]
  listed as a hit: yes
[3]
  listed as a hit: yes

## 26S proteasome regulatory subunit RPN5, Q12250
[3]
  listed as a hit: yes

## 26S proteasome regulatory subunit RPN3, P40016
[4]
  listed as a hit: yes
[2]
  listed as a hit: yes
[5]
  listed as a hit: yes

## 26S proteasome complex subunit SEM1, O94742
[6]
  listed as a hit: yes
[2]
  listed as a hit: yes
[5]
  listed as a hit: yes
